Source: PubChem BioAssay
KKLEB tox – reduces viability of KKLEB cystic fibrosis airway cells; KKLEB CF airway cells viability, ATPlite luminescence, overnight; stronger effect = lower value; cells stimulated with P. aeruginosa culture filtrate; actives 0.36% (n = 360,000); activity change (cytotoxicity), % at 5 µM;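 active = corrected activity change at or below -50% at 5 µM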
LGR2 antag – blocks bursicon-induced cAMP signaling via Drosophila LGR2. HEK293 LGR2, CRE-luciferase, bursicon-stimulated, 4 h. inhibition, % at 9.99 µM. actives 0.35% (n = 380,000);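 active = drop in luminescence signal, shown as inhibition above about 50% in the replicate tests, limit read from the data, passing the limit was not always enough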;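 note: agonist challenge used bursicon conditioned medium at about half maximal strength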
TWEAK-Fn14 inh – blocks TWEAK-Fn14 interaction in a reporter cell assay; TWEAK-stimulated Fn14 reporter cells, luciferase luminescence, 8 h; inhibition, % at 10 µM; actives 2% (n = 360,000); AID 1159606; in the data active = inhibition above about 50%
CF NFkB block – cystic fibrosis NF-kB activation inhibition. KKLEB NF-kB-GFP reporter, PAF-induced, GFP fluorescence overnight. inhibition, % at 5 µM. actives 0.86% (n = 360,000);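 active = at least 50% inhibition at 5 µM, scaled per plate between neutral and stimulator controls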;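 note: PAF is a Pseudomonas aeruginosa culture filtrate used as stimulus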
TROY NFkB inh – TROY signaling inhibition; actives 0.98% (n = 360,000); Q293 LMP1-TROYcd NF-kB luciferase reporter, 4 h; inhibition, % at 10 µM; AID 1347056;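 active = compounds whose plate-normalised and pattern-corrected inhibition of the luciferase reporter signal at the single screening dose is 50% or more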
EWS-Fli block – inhibitors of EWS/Fli oncoprotein transcriptional activity. A673 NR0B1-luciferase reporter, viability-normalised. inhibition, % at 12.6 µM. actives 0.67% (n = 350,000);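 active = mean inhibition of at least 50% after viability correction, with every replicate also passing that limit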;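 note: firefly luciferase signal divided by Alamar Blue viability fluorescence both relative to DMSO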
Of the large screens only hits and unclear results are named; the others gave an inactive call. Most compounds without a hit are left out; they make up all but 2.6% or so of the library.

C[C@H](CO)N1C[C@H](C)[C@@H](CN(C)C(=O)Nc2ccc(F)cc2)Oc2ccc(NC(=O)C3CCCCC3)cc2C1=O	none (no result: KKLEB tox, TWEAK-Fn14 inh, CF NFkB block, TROY NFkB inh)
COc1ccc(NC(=O)C2(C)Cc3c(-c4ccc5c(c4)OCO5)ccnc3O2)cn1 (stereo not given)	EWS-Fli block 64
COc1ccc(NC(=O)COC(=O)c2c3c(nc4ccccc24)CCCC3)cc1Cl	TWEAK-Fn14 inh 65, TROY NFkB inh 53 (no result: LGR2 antag, EWS-Fli block)
Cc1sc2ncnc(Sc3nnnn3-c3ccc(Cl)cc3)c2c1C	KKLEB tox -57, TWEAK-Fn14 inh 102, CF NFkB block 84, TROY NFkB inh 65 (no result: LGR2 antag, EWS-Fli block)
COc1ccc(OCCCN(C)Cc2ccccc2)cc1	TWEAK-Fn14 inh 76.2
C[C@@H]1CCCCO[C@@H](CN(C)S(=O)(=O)c2cn(C)cn2)[C@H](C)CN([C@H](C)CO)C(=O)c2cc(NC(=O)Nc3ccc(F)cc3)ccc2O1	none (no result: KKLEB tox, TWEAK-Fn14 inh, CF NFkB block, TROY NFkB inh)
C[C@@H]1CN([C@@H](C)CO)C(=O)c2cc(C3=CCCCC3)cnc2O[C@H]1CN(C)C(=O)c1cccnc1	none (no result: KKLEB tox, TWEAK-Fn14 inh, CF NFkB block, TROY NFkB inh)
C[C@@H]1CN([C@H](C)CO)C(=O)c2cc(N(C)C)ccc2O[C@@H]1CN(C)C(=O)Nc1cccc2ccccc12	none (no result: KKLEB tox, TWEAK-Fn14 inh, CF NFkB block, TROY NFkB inh)
COc1ccc2c(c1OC)C(=O)N1c3ccccc3C(=O)N(c3ccc(F)cc3)C21 (stereo not given)	none (no result: LGR2 antag, EWS-Fli block)
O=C(NCc1cc(F)cc(F)c1)[C@H]1[C@H](CO)[C@H]2Cn3c(cccc3=O)[C@@H]1N2C(=O)c1cnccn1	none (no result: KKLEB tox, TWEAK-Fn14 inh, CF NFkB block, TROY NFkB inh)
O=C(CCc1ccccc1)c1ccc2c(c1)OCCCO2	none (no result: LGR2 antag, EWS-Fli block)
COc1ccc(S(=O)(=O)N(C)C[C@H]2Oc3c(NS(=O)(=O)c4cn(C)cn4)cccc3C(=O)N([C@H](C)CO)C[C@H]2C)cc1	none (no result: KKLEB tox, TWEAK-Fn14 inh, CF NFkB block, TROY NFkB inh)
CCOc1ccc(NC(=O)c2nnn(CC(=O)Nc3ccccc3OCC)c2N)cc1	none (no result: LGR2 antag, EWS-Fli block)
CCC(=O)N1CCN(c2nc(CC)nc3sc4c(c23)CCCC4)CC1	none
O=C(O)c1ccc(S(=O)(=O)N2CCCc3ccccc32)cc1	none
Cc1cc(NC(=O)CSc2nc(C(C)C)nc3sc(C)c(C)c23)no1	none
Cc1ccc(S(=O)(=O)N(C)C[C@@H]2OCCCC[C@H](C)Oc3ccc(N(C)C)cc3C(=O)N([C@@H](C)CO)C[C@H]2C)cc1	none (no result: KKLEB tox, TWEAK-Fn14 inh, CF NFkB block, TROY NFkB inh)
O=C(O)c1ccc(N=Nc2c(O)[nH]c3cc(Cl)ccc23)cc1	TWEAK-Fn14 inh 55
Cc1cccc(NC(=O)NCC2CCN(c3ccc(S(=O)(=O)N4CCOCC4)cc3)CC2)c1	TROY NFkB inh 54
Cc1ccc2c(c1)COc1c3ccc(C(=O)NCC4CC4)cc3nn1-2	none
O=C(Nc1ccc(Oc2ccc(Cl)cc2)c(Cl)c1)c1cc(I)cc(I)c1O	TWEAK-Fn14 inh 57, CF NFkB block 66, TROY NFkB inh 72
COc1ccc(C(=O)Nc2ccc3[nH]c(-c4cccc(OC)c4)cc(=O)c3c2)cc1	CF NFkB block 50, EWS-Fli block 57
O=C(N[C@H]1CC[C@H](CCn2cc(C3(O)CCCC3)nn2)O[C@@H]1CO)C1CCCC1	none (no result: KKLEB tox, TWEAK-Fn14 inh, CF NFkB block, TROY NFkB inh)
CCC(=O)OCCNc1cc(Sc2nccn2C)c2nonc2c1[N+](=O)[O-]	KKLEB tox -78, CF NFkB block 89 (no result: EWS-Fli block)
COc1cc(CN2CCC(Cc3ccccc3)CC2)c([N+](=O)[O-])cc1OC	TWEAK-Fn14 inh 80
C=C1CC(Cn2cc(Br)c(=O)[nH]c2=O)(c2ccc(-c3ccccc3)cc2)OC1=O (stereo not given)	LGR2 antag 76.4, TWEAK-Fn14 inh 82.9, CF NFkB block 87.1, EWS-Fli block 53.3
CCCCCCCCN1C(=O)[C@@H](CC(=O)NCc2cccs2)C[C@@]2(C(=O)OC)C1=C[C@H](C1CCCC1)O[C@@H]2C	none (no result: KKLEB tox, TWEAK-Fn14 inh, CF NFkB block, TROY NFkB inh)
Cc1ccc(Nc2nc(-c3ccccc3)cs2)nc1	LGR2 antag 60, TWEAK-Fn14 inh 75
C[C@@H]1CN([C@@H](C)CO)C(=O)Cc2cc(NS(=O)(=O)c3ccc(F)cc3)ccc2O[C@H]1CN(C)CC1CC1	none (no result: KKLEB tox, TWEAK-Fn14 inh, CF NFkB block, TROY NFkB inh)
C=CCn1c(SCC(=O)c2cccs2)nc2sc(CC)cc2c1=O	TWEAK-Fn14 inh 79 (no result: LGR2 antag, EWS-Fli block)
COc1cc(CNCCCN2CCOCC2)cc(Br)c1OCc1ccc(Cl)cc1	LGR2 antag 99
O=S(=O)(Nc1nc2ccccc2nc1Cl)c1ccccc1C(F)(F)F	TWEAK-Fn14 inh 50
Cc1ccc(CNC(=S)Nc2ccc3c(c2)c(=O)n(C)n3Cc2cccc(C(F)(F)F)c2)cc1	TWEAK-Fn14 inh 57.0, TROY NFkB inh 60.9
O=C1C(Cl)=C(N2CCOCC2)C(=O)N1c1ccccc1F	TWEAK-Fn14 inh 70
CCOC(=O)c1ccc(NC(=O)Nc2nc3ccccc3s2)cc1	none
CCN1C(=O)S/C(=C/c2ccc(Sc3nc4ccccc4[nH]3)o2)C1=O	TWEAK-Fn14 inh 79
C[C@H](CO)N1C[C@H](C)[C@@H](CN(C)S(=O)(=O)c2ccc(Cl)cc2)Oc2ccc(NS(C)(=O)=O)cc2C1=O	none (no result: KKLEB tox, TWEAK-Fn14 inh, CF NFkB block, TROY NFkB inh)
Cn1c2c(c(=O)n(C)c1=O)C(C(F)(F)F)(C(F)(F)F)N=C(c1ccc(Cl)cc1)N2	TWEAK-Fn14 inh 62.1, CF NFkB block 66.8, TROY NFkB inh 57.1 (no result: LGR2 antag, EWS-Fli block)
O=C(C[C@@H]1C=C[C@H](NC(=O)Nc2ccc(F)cc2)[C@H](CO)O1)NCc1ccccn1	none (no result: KKLEB tox, TWEAK-Fn14 inh, CF NFkB block, TROY NFkB inh)
CC1=C(C(=O)OCc2ccccc2)C(c2cccc([N+](=O)[O-])c2)NC(=O)N1 (stereo not given)	none
Cc1ccc(Nc2nc(-c3cccs3)cs2)nc1	TWEAK-Fn14 inh 75, TROY NFkB inh 71
CCN(CC)C(=O)CN1C(=O)c2cccc3cccc1c23	none
COc1ccc(-c2[nH]ncc2-c2csc(C)n2)c(O)c1	none
CNC(=O)C[C@H]1CC[C@@H]2[C@@H](COc3ccc(NC(=O)c4cc(C)on4)cc3C(=O)N2C)O1	none (no result: KKLEB tox, TWEAK-Fn14 inh, CF NFkB block, TROY NFkB inh)
Cc1ccc(NC2=C(NCCO)C(=O)c3ccccc3C2=O)cc1	none (no result: EWS-Fli block)
CCOC(=O)c1cnc2ccccc2c1NCc1ccco1	none
CN(C)CCOc1ccc2c(c1)C(=O)C(=Cc1ncc([N+](=O)[O-])n1C)C2	LGR2 antag 100, EWS-Fli block 52
CCc1cc2c(=O)c(-c3nc4ccccc4[nH]3)coc2c(CN2CCCCC2C)c1O (stereo not given)	none
CCc1ccc(-c2cc(C)no2)cc1S(=O)(=O)N1CCN(c2ccccn2)CC1	TROY NFkB inh 50
COC1=C(OC)C(=O)C(CCCCCCCCCCO)=C(C)C1=O	TWEAK-Fn14 inh 77, TROY NFkB inh 50 (no result: LGR2 antag)
Nc1nc(CSC(=S)N2CCOCC2)nc(Nc2ccccc2)n1	none (no result: EWS-Fli block)
NNC(=O)CN1CCCc2ccccc21	TWEAK-Fn14 inh 69.3, TROY NFkB inh 71.1
COc1ccccc1N(C)S(=O)(=O)c1ccc(C(=O)OCC(=O)NCCC2=CCCCC2)cc1	TWEAK-Fn14 inh 54
COc1ccccc1NC(=O)N1C[C@H](O)COC[C@H]2O[C@@H](CC(=O)N3CCC(Cc4ccccc4)CC3)CC[C@@H]21	none (no result: KKLEB tox, TWEAK-Fn14 inh, CF NFkB block, TROY NFkB inh)
COc1cc(OC)cc(-c2cn[nH]c2N)c1	none
